Compound activity as filed in PubChem BioAssay.
Only some compounds are listed: those with a hit (about 2.8% of all), similar ones and a draw of the others.
NSD2 HMT inh = inhibitors of human histone methyltransferase NSD2 | O96028 | NSD2 peptide methylation, AlphaScreen, 120 min | inhibition, % at 12.5 µM | 0.54% of 310,000 active; in the data active = inhibition above about 50%
LMP1 NFkB inh = inhibitors of Epstein-Barr LMP1-induced NF-kappaB reporter; LMP1-induced NF-kappaB luciferase reporter cells, luminescence; inhibition, % at 12.5 µM; 0.69% of 350,000 active; AID 504558; in the data active = inhibition above about 41%;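 also: 0% = neutral control wells and 100% = reference inhibitor control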
PAX8 inh HTS = lowers PAX8-driven luciferase in RMG-I cells; inhibition, % at 12.6 µM; RMG-I TPO-luciferase reporter, SteadyGlo, 24 h; 1.2% of 360,000 active;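 active = mean replicate inhibition at least 60% with every replicate also reaching 60%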;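 also: luciferase light reporting Pax8 driven TPO promoter activity; plate controls were median of neutral control wells for no effect and mitoxantrone controls for full effect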
Env fusion inh = inhibitors of HIV Env-mediated cell fusion. inhibition, % at 12.3 µM. 1.1% of 360,000 active. HeLa-JRFL Env/CEM21 cell fusion, luciferase;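 active = mean replicate inhibition score of at least 50 and every replicate individually at or above 50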;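 also: 0% = plate neutral controls and 100% = maraviroc near 300 nM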
Shn3 3UTR inh = reduces Shn3 3'UTR luciferase signal in osteoblasts. 0.52% of 360,000 active. Clone20 osteoblast Shn3 3'UTR firefly luciferase, 24 h. inhibition, % at 12.5 µM. AID 588674;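 active = mean inhibition of at least 75% with every replicate also reaching 75%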;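 also: 0% = median of neutral control wells and 100% = pilot-screen positive control compound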
Glyco luc inh = blocks N-linked glycosylation in D54 reporter cells; D54 ERlucT glycosylation luciferase reporter, 24 h; percent of 100 nM tunicamycin response; 0.23% of 360,000 active; reporter increase, % at 12.5 µM; AID 588692;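 active = mean luciferase reporter signal, scaled so untreated is 0 and the glycosylation-blocking control 100, at or above a set limit in every replicate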;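 also: luciferase carries N-glycosylation sites so blocking glycosylation raises the light; 0% = median of neutral control wells and 100% = median of 100 nM tunicamycin wells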
* = called active by the depositor; · = no result given; [ ] = dose if it differs, or a comment.

SMILES | NSD2 HMT inh | LMP1 NFkB inh | PAX8 inh HTS | Env fusion inh | Shn3 3UTR inh | Glyco luc inh
COc1ccc(CN2CCNC(=O)C2CC(=O)NCCCn2nnc3ccccc32)cc1C (stereo not given) | -2 | 1 | 2 | 61* | -4 | 1
Nc1cc2c(cc1Br)-c1c(C(=O)O)cccc1C2O (stereo not given) | -1 | 23 | 9 | 3 | 86* | 35*
CCOC(=O)N1CCN(C(=O)COc2cccc3c2CCN(Cc2ccc(F)cc2)C3=O)CC1 | -2 | -3 | 6 | 57* | 8 | -2
CCCOc1ccc(C(=O)NNC(=S)NC(=O)CC)cc1 | 2 | 34 | · | 60* | 85 | -2
CCC(=O)N1CC(=O)N2[C@H](C1)[C@H](c1ccc(C#Cc3cccc(OC)c3)cc1)[C@@H]2CO | · | · | 42 | · | · | ·
